Test systems include NCI-H23 lung; NCI-H226 lung; NCI-H322M lung; HOP-62 NSCLC; NCI-H460 lung; HOP-92 NSCLC; A549/ATCC NSCLC; 786-0 renal; COLO 205 colon; DU-145 prostate; K-562 leukemia; MALME-3M melanoma; MDA-MB-231 breast; RXF 393 renal; SF-268 CNS; SF-295 CNS; SF-539 CNS; UACC-257 melanoma; M14 melanoma.
Holding throughout (test): NCI-60 one-dose screen, 48 h (100 = growth as untreated, 0 = no growth, -100 = all killed)
Details in all cases: 10 µM unless noted

The panel holds about 83,000 compounds, 20% with a hit somewhere; the sample as a whole holds those more often.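 Cell lines were cultured in 96-well plates, exposed to a single compound concentration, and assessed for percent growth 48 hours later.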 Values without a mark were called inactive. The source made the active and inactive calls. The calls were made as follows: active = growth percent below 10; inactive = the rest.

Regarding `Cc1cc(=O)[nH]c(/C(=N/Nc2ccccc2)C(=O)c2ccc(Cl)cc2)n1`, the growth in the assay with NCI-H23 lung is 105%; with NCI-H226 lung it was 109%; with NCI-H322M lung it was 107%; in the assay on HOP-62 NSCLC, 104%; in the assay on NCI-H460 lung it was 109%; in the assay with HOP-92 NSCLC, 88.7%. Moreover, the growth with A549/ATCC NSCLC is 92.5%; in the assay on 786-0 renal it was 82.2%; with COLO 205 colon, 106%; with DU-145 prostate, 105%; in the assay on K-562 leukemia it was 52.7%; in the assay on MALME-3M melanoma, 114%. The growth in the assay with MDA-MB-231 breast was 102%; with RXF 393 renal, 28.5%; with SF-268 CNS it was 117%; in the assay on SF-295 CNS, 75.7%; in the assay with SF-539 CNS it was 92.3%; in the assay with UACC-257 melanoma, 103%. Besides, in the assay with M14 melanoma, the growth was 97.1%.

As for `NS(=O)(=O)c1ccc(-n2ncc3c(NC4CCCCC4)ncnc32)cc1`, the growth was 103% with NCI-H23 lung; 91.5% with NCI-H226 lung; 107% in the assay on NCI-H322M lung; 101% in the assay with HOP-62 NSCLC; 110% in the assay on NCI-H460 lung; 47.4% with HOP-92 NSCLC. In addition, the growth was 83% in the assay with A549/ATCC NSCLC; 81% in the assay with 786-0 renal; 95% with COLO 205 colon; 100% in the assay on DU-145 prostate; 54.4% with K-562 leukemia; 108% with MALME-3M melanoma. The growth was 85.9% in the assay on MDA-MB-231 breast; 13.4% with RXF 393 renal; 116% with SF-268 CNS; 48.9% in the assay with SF-295 CNS; 90.9% in the assay on SF-539 CNS; 79.6% in the assay with UACC-257 melanoma. The growth in the assay on M14 melanoma is 98.2%.

For `Cc1ccc2nc(SCC(=O)Nc3ccc(-c4nc5ccccc5s4)c(Cl)c3)[nH]c2c1`, the growth in the assay on NCI-H23 lung is 109%; in the assay on NCI-H226 lung, 98.7%; in the assay on NCI-H322M lung, 101%; in the assay on HOP-62 NSCLC it was 114%; in the assay with NCI-H460 lung, 116%; in the assay on HOP-92 NSCLC, 98%. In addition, the growth in the assay on A549/ATCC NSCLC is 98.3%; in the assay with 786-0 renal, 98.1%; in the assay with COLO 205 colon, 107%; with DU-145 prostate, 132%; in the assay on K-562 leukemia, 109%; in the assay with MALME-3M melanoma, 131%. For the same compound, the growth in the assay with MDA-MB-231 breast is 113%; in the assay on RXF 393 renal, 98.6%; in the assay with SF-268 CNS it was 105%; in the assay with SF-295 CNS, 106%; with SF-539 CNS, 109%; with UACC-257 melanoma, 96.9%. Further, in the assay on M14 melanoma, the growth is 111%.

For `O=c1[nH]c(N2CCC(Cc3ccccc3)CC2)nc2sc3c(c12)CCCC3`, the growth in the assay with NCI-H23 lung is 95.9%; in the assay with NCI-H226 lung, 92.3%; in the assay on NCI-H322M lung, 97.1%; in the assay on HOP-62 NSCLC, 94.5%; in the assay on NCI-H460 lung, 102%; with HOP-92 NSCLC, 91.2%. The growth was 77.5% in the assay on A549/ATCC NSCLC; 105% in the assay with 786-0 renal; 105% in the assay on COLO 205 colon; 107% with DU-145 prostate; 110% with K-562 leukemia; 102% with MALME-3M melanoma. Further, the growth with MDA-MB-231 breast was 106%; in the assay with RXF 393 renal, 104%; in the assay with SF-268 CNS it was 95.2%; in the assay on SF-295 CNS it was 94.6%; in the assay with SF-539 CNS, 105%; in the assay on UACC-257 melanoma, 85.4%. Besides, the growth in the assay on M14 melanoma is 100%.

`Cc1ccccc1NC(=O)NC(CC(N)=O)c1ccc2c(c1)nc(-c1cccc(Oc3ccc(C(C)(C)C)cc3)c1)n2CCCN1CCCCC1C` (configuration not stated): the growth is 64.7% in the assay on NCI-H23 lung; 109% in the assay with NCI-H226 lung; 65% in the assay with NCI-H322M lung; 25.8% in the assay on HOP-62 NSCLC; -30.7% (active) in the assay with NCI-H460 lung; 13.5% in the assay with HOP-92 NSCLC. In addition, the growth in the assay with A549/ATCC NSCLC is 54.9%; in the assay with 786-0 renal, 26.7%; with COLO 205 colon, -65.6% (active); with DU-145 prostate, 68.2%; in the assay with K-562 leukemia, -44.6% (active); in the assay on MALME-3M melanoma, -52.6% (active). The growth with MDA-MB-231 breast was 28.1%; with RXF 393 renal it was 25.1%; in the assay on SF-268 CNS, 46.7%; with SF-295 CNS, 83.5%; in the assay on SF-539 CNS, 13.1%; with UACC-257 melanoma, -71.3% (active). In the assay on M14 melanoma, the growth is -81.8% (active).

As for `CCOC(=O)OCC(=O)[C@@]1(O)CC[C@H]2[C@@H]3CCC4=CC(=O)CC[C@]4(C)[C@H]3[C@@H](O)C[C@@]21C`, the growth in the assay with NCI-H23 lung was 111%; with NCI-H226 lung, 70.1%; in the assay on NCI-H322M lung, 99.2%; with HOP-62 NSCLC, 98.5%; in the assay on NCI-H460 lung, 102%; in the assay on HOP-92 NSCLC it was 72.5%. Also, the growth in the assay on A549/ATCC NSCLC is 74.2%; with 786-0 renal it was 108%; in the assay with COLO 205 colon, 104%; in the assay on DU-145 prostate, 101%; with K-562 leukemia, 111%; in the assay with MALME-3M melanoma, 75.7%. For the same compound, the growth in the assay on MDA-MB-231 breast is 98.2%; with RXF 393 renal it was 127%; in the assay on SF-268 CNS, 94%; in the assay on SF-295 CNS, 129%; with SF-539 CNS it was 91.3%; in the assay with UACC-257 melanoma it was 93.4%. The growth in the assay with M14 melanoma was 90.7%.

Consider `N#Cc1c(NC(=O)c2ccco2)[n+]([O-])c2cc(Cl)c(Cl)cc2[n+]1[O-]`, for which the growth was 86.3% with NCI-H23 lung; 106% in the assay with NCI-H226 lung; 121% with NCI-H322M lung; 137% with HOP-62 NSCLC; 109% with NCI-H460 lung; 212% with HOP-92 NSCLC. Also, the growth is 96.6% in the assay on A549/ATCC NSCLC; 107% with 786-0 renal; 114% in the assay on COLO 205 colon; 103% in the assay on DU-145 prostate; 96.4% in the assay on K-562 leukemia; 123% with MALME-3M melanoma. Moreover, the growth was 93.9% in the assay on MDA-MB-231 breast; 91.3% with RXF 393 renal; 114% in the assay on SF-268 CNS; 135% in the assay with SF-295 CNS; 90.4% in the assay on SF-539 CNS; 99.3% in the assay on UACC-257 melanoma. Further, the growth in the assay with M14 melanoma was 142%.

With `COc1c(O)cc2c(c1CC=C(C)C)OC(=O)c1c(cc(O)c(CC=C(C)C)c1O)O2`, the growth in the assay on NCI-H23 lung is -8.77% (active); with NCI-H226 lung, 88.1%; with NCI-H322M lung it was 77.1%; in the assay with HOP-62 NSCLC it was 6.39% (active); in the assay on NCI-H460 lung, 9.47% (active); in the assay with HOP-92 NSCLC, 54.6%. Besides, the growth in the assay on A549/ATCC NSCLC was 57.1%; in the assay on 786-0 renal, 19.3%; with COLO 205 colon, 107%; in the assay on DU-145 prostate, 71.6%; in the assay on K-562 leukemia, 23.9%; in the assay on MALME-3M melanoma it was 113%. Also, the growth with MDA-MB-231 breast was 4.16% (active); with RXF 393 renal it was -43.5% (active); with SF-268 CNS, 41%; with SF-295 CNS, 81%; with SF-539 CNS, 68.8%; in the assay with UACC-257 melanoma it was 92.6%. Further, the growth in the assay with M14 melanoma was 27.3%.

For the origin of these results see PubChem BioAssay (NCI).
